± gives the uncertainty stated by the source.
The compounds below were run on U87 (assay: cell viability relative to vehicle control; higher = less growth inhibition (less active)). Conditions: 10 µM; 72 h.
`C[C@H](N[C@@H](CCc1ccccc1)C(=O)O)C(=O)N1CCC[C@H]1C(=O)O` gave a cell viability of 98.3 ± 1.7%.
Work on `CNCCCCOc1ccccc1Cc1ccccc1` [Bifemelane] yielded a cell viability of 96.1 ± 9.1%.
`CCCc1nc(C(C)(C)O)c(C(=O)OCc2oc(=O)oc2C)n1Cc1ccc(-c2ccccc2-c2nnn[nH]2)cc1` was tested, and the cell viability was 102 ± 1.9%.
`COc1cc(C)c(Cc2cnc(N)nc2N)cc1OC` was tested, and the cell viability was 100 ± 1.7%.
Work on `Clc1ccc2c(c1)CCc1cccnc1C2=C1CCNCC1` yielded a cell viability of 101.5 ± 0.94%.
With `COc1ccc(/C=C/C(=O)Nc2ccccc2C(=O)O)cc1OC` the cell viability was 104 ± 1.1%.
Work on `COc1cc(CNC(=O)CCCC/C=C/C(C)C)ccc1O` [Capsaicin] yielded a cell viability of 109 ± 1.5%.
`C=CCc1ccc(O)c(-c2ccc(O)c(CC=C)c2)c1` gave a cell viability of 100.7 ± 1%.
Compound `CC(N/C(=N\C#N)Nc1ccncc1)C(C)(C)C` (centres undefined) [Pinacidil monohydrate] has a cell viability of 105 ± 1.1%.
Work on `C[C@H]1[C@H](OC(=O)CCC(=O)O)O[C@@H]2O[C@@]3(C)CC[C@H]4[C@H](C)CC[C@@H]1[C@@]24OO3` yielded a cell viability of 98.9 ± 1.1%.
For `CCOC(=O)O[C@]1(C(=O)OCCl)CC[C@H]2[C@@H]3CCC4=CC(=O)C=C[C@]4(C)[C@H]3[C@@H](O)C[C@@]21C`, the cell viability was 104 ± 1.4%.
With `Cc1nc2ccccn2c(=O)c1CCN1CCC(C(=O)c2ccc(F)cc2)CC1` the cell viability was 97.4 ± 1.5%.
Compound `Cc1onc(-c2ccccc2)c1-c1ccc(S(N)(=O)=O)cc1` has a cell viability of 106.8 ± 0.6%.
Work on `CN(C)CCOC(c1ccccc1)c1ccccc1` [Diphenhydramine] yielded a cell viability of 103 ± 1.1%.
Compound `OCCN1CCN(CCCN2c3ccccc3Sc3ccc(C(F)(F)F)cc32)CC1` [Fluphenazine] has a cell viability of 104.3 ± 0.93%.
In the case of `C[C@@H]1C[C@H]2[C@@H]3C[C@H](F)C4=CC(=O)C(Cl)=C[C@]4(C)[C@@]3(F)[C@@H](O)C[C@]2(C)[C@@]1(O)C(=O)CO`, the cell viability is reported as 102.1 ± 0.4%.
Compound `O=C1[C@H]2CCCC[C@H]2C(=O)N1CCCCN1CCN(c2nsc3ccccc23)CC1` has a cell viability of 102 ± 2.2%.
For `CC(C)NCC(O)COc1ccc(CCOCC2CC2)cc1` (centres undefined) [Betaxolol], the cell viability was 100.4 ± 0.2%.
`CCN1CCN(c2cc3c(cc2F)c(=O)c(C(=O)O)cn3C2CC2)CC1` showed a cell viability of 109 ± 1.3%.
`C[C@@H]1C[C@H]2[C@@H]3CCC4=CC(=O)C=C[C@]4(C)[C@@]3(F)[C@@H](O)C[C@]2(C)[C@H]1C(=O)CO` showed a cell viability of 106 ± 0.2%.
`O=C(O)Cc1ccccc1Nc1c(Cl)cccc1Cl` gave a cell viability of 105.9 ± 0.17%.
With `CN(C)CCC=C1c2ccccc2COc2ccccc21` [Doxepin] the cell viability was 101.6 ± 0.79%.
For `CC(C)(C)NC(=O)[C@H]1CC[C@H]2[C@@H]3CC[C@H]4NC(=O)C=C[C@]4(C)[C@H]3CC[C@]12C`, the cell viability was 104.8 ± 0.76%.
`COc1ccccc1OCCNCC(O)COc1cccc2[nH]c3ccccc3c12` (centres undefined) [Carvedilol] was tested, and the cell viability was 105 ± 2.2%.
With `NC(=O)c1cccnc1` the cell viability was 104.5 ± 1%.
`CN1C(C(=O)Nc2ccccn2)=C(O)c2ccccc2S1(=O)=O` [Piroxicam] gave a cell viability of 103 ± 3.7%.
`CC[C@]1(O)C[C@@H]2CN(CCc3c([nH]c4ccccc34)[C@@](C(=O)OC)(c3cc4c(cc3OC)N(C)[C@H]3[C@@](O)(C(N)=O)[C@H](O)[C@]5(CC)C=CCN6CC[C@]43[C@@H]65)C2)C1` showed a cell viability of 24.7 ± 8.7%.
Work on `CO[C@H]1/C=C/O[C@@]2(C)Oc3c(C)c(O)c4c(O)c(c(/C=N/N5CCN(C6CCCC6)CC5)c(O)c4c3C2=O)NC(=O)/C(C)=C\C=C\[C@H](C)[C@H](O)[C@@H](C)[C@@H](O)[C@@H](C)[C@H](OC(C)=O)[C@@H]1C` yielded a cell viability of 93.7 ± 1.3%.
Work on `NNCCc1ccccc1` yielded a cell viability of 104.4 ± 0.9%.
`Nc1ccc(O)c(C(=O)O)c1` [5-Amino-2-hydroxy-benzoic acid] gave a cell viability of 102.5 ± 0.14%.
Work on `CC(C)c1nc(CN(C)C(=O)N[C@H](C(=O)N[C@@H](Cc2ccccc2)C[C@H](O)[C@H](Cc2ccccc2)NC(=O)OCc2cncs2)C(C)C)cs1` yielded a cell viability of 102 ± 3%.
In the case of `CCCCC(=O)N(Cc1ccc(-c2ccccc2-c2nnn[nH]2)cc1)[C@H](C(=O)O)C(C)C`, the cell viability is reported as 108 ± 3%.
In the case of `CCOC(=O)c1ccc(OC(=O)CCCCCNC(=N)N)cc1` [Gabexate], the cell viability is reported as 98.6 ± 3.2%.
In the case of `Nc1nc(Cl)nc2c1ncn2[C@@H]1O[C@H](CO)[C@@H](O)[C@H]1O`, the cell viability is reported as 90.6 ± 3%.
`O=c1[nH]c(=O)n(C2CCCO2)cc1F` (centres undefined) gave a cell viability of 96.728 ± 0.044%.
With `CN(Cc1cnc2nc(N)nc(N)c2n1)c1ccc(C(=O)N[C@@H](CCC(=O)O)C(=O)O)cc1` the cell viability was 72.9 ± 0.73%.
In the case of `CCOC(=O)C1=C(C)NC(C)=C(C(=O)OC)C1c1cccc([N+](=O)[O-])c1` (centres undefined), the cell viability is reported as 98.9 ± 2.8%.
`O=C1c2c(O)cc(O)cc2O[C@H](c2ccc(O)c(O)c2)[C@H]1O` showed a cell viability of 90.7 ± 4.5%.
`CC(C)[C@H](N)C(=O)OCCOCn1cnc2c(=O)nc(N)[nH]c21` was tested, and the cell viability was 103 ± 1.8%.

Reference: the supplement of paper PMC3898565
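Also: viable cell number estimated from Alamar Blue fluorescence read at 560/90, part of a single-dose primary screen of an FDA-approved drug library.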
